CHT allo act: allosteric activators of human choline transporter CHT. Q9GZV3. CHT-expressing cells, membrane potential dye, choline EC20; hits give high values; LV-AA mutant CHT in HEK293 cells. B-score at 10 µM. hit rate 0.49% among 310,000. AID 488977;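 active = initial fluorescence not abnormally high and integrated response B-score, plate-corrected, over 3 SD above library mean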
TMEM16A inh: blocks the mouse calcium-activated chloride channel TMEM16A. HEK293 TMEM16A/YFP iodide influx fluorescence, ionomycin. normalized B-score (activity score, 25-100; higher = stronger inhibition) at 10 µM. hit rate 1.2% among 310,000. AID 588511;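 active = ratio plate-corrected score three or more library SD toward inhibition, starting fluorescence score within five deviations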;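 note: score derived from kinetic fluorescence span divided by baseline fluorescence per well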
CHT inh: inhibitors of human choline transporter CHT | Q9GZV3 | AID 488975 | CHT-expressing cells, membrane potential dye, choline response; hits give low values | B-score at 10 µM | hit rate 0.86% among 310,000;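 active = B-score over 3 SD under the library average, and starting fluorescence ratio not unusually high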;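 note: choline stimulus applied at its EC90 after an EC20 pre-addition; B-score computed on integrated fluorescence ratio after choline addition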
GPR7 antagonist: blocks human GPR7 receptor signaling; GPR7-expressing cells, fluorescence antagonist assay; inhibition, % at 4.4 µM; hit rate 1.1% among 290,000; AID 1861; in the data active = inhibition above about 16%, passing the limit was not always enough;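 note: cells stimulated with the agonist NPW; 0% = agonist with vehicle and 100% = vehicle without agonist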
ANO1 activ: activates or potentiates the mouse TMEM16A chloride channel | Q8BHY3 | HEK293 TMEM16A/YFP-H148Q/I152L, iodide quench fluorescence; hits give low values | B-score at 10 µM | hit rate 0.3% among 340,000 | AID 623877;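 active = fluorescence-ratio B-score plate-corrected deviation score at least 3 library SD below zero, with starting fluorescence score within 5 deviations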;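 note: channel opened by trigger with iodide after compound preincubation; score built on the fluorescence ratio of max minus min over baseline; more negative score means more quench and so TMEM16A activation or potentiation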
Kir21 inh: Kir2.1 (mouse) channel inhibition; P35561; HEK293-Kir2.1, FluxOR thallium flux fluorescence; hits give low values; B-score at 10 µM; hit rate 0.85% among 310,000; AID 1672;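 active = fluorescence ratio B-score at or below minus 3 SD of library scores, with starting-brightness B-score within 2 SD, cut at about -4.2 in these data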;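 note: channel flux triggered by added potassium and thallium sulfate stimulus; B-score of peak minus minimum fluorescence over baseline after thallium stimulus; more negative B-score means stronger Kir2.1 block with less thallium influx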
Target sequence (P35561 whole entry, looked up): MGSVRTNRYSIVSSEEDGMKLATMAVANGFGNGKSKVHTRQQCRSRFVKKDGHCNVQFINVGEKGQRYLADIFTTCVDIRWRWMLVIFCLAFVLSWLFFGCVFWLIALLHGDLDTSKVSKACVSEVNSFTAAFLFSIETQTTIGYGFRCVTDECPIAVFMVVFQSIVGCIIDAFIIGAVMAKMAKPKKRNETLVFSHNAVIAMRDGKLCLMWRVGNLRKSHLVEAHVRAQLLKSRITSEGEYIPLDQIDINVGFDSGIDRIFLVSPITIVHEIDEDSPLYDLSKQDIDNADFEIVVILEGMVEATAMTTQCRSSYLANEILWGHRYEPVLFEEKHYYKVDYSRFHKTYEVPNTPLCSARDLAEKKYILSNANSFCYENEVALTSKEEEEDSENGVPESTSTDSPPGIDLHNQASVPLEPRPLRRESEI
CHT act confirm: human CHT activation, confirmatory screen; hit rate 91% among 2,500; CHT-expressing cells, membrane potential dye fluorescence (FDSS); % of choline EC20–EC90 response window; HEK293 expressing CHT LV-AA mutant; choline added at its EC20; activation, % at 10 µM; AID 504833; shares compounds with CHT allo act;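 active = primary screen active, with duplicate mean activation above negative control mean plus 3 SD, cut at about 11% in these data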
HEK293 MP dye: activity in parental HEK293 cells lacking CHT | shares compounds with CHT allo act | membrane potential dye fluorescence (FDSS); measured after EC20 choline addition | ratio readout change at 10 µM, hits read low | hit rate 62% among 2,500 | AID 623908;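 active = duplicate-averaged ratio beyond 3 SD from buffer wells, up or down, though filed actives are nearly all decreases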
The depositor's hits bear a star; i = inactive; · = no result shown. In the library only some 3.7% were active in any assay of this set; here they are far more common.

SMILES	CHT allo act	TMEM16A inh	CHT inh	GPR7 antagonist	ANO1 activ	Kir21 inh	CHT act confirm	HEK293 MP dye
O=C(O)c1ccc(-c2sc(Nc3ccccc3)n[n+]2-c2ccccc2)cc1	i	i	i	0.4	i	0.12	·	·
COc1cc2cc[n+](Cc3ccc([N+](=O)[O-])cc3)cc2cc1OC	7.11*	i	i	-1.8	i	-0.05	71.0*	-79.5*
O=C(COc1ccccc1Br)Nc1ccccc1C(F)(F)F	i	i	i	-10.2	i	1.19	·	·
Cc1ccc(NC(=O)CN2C(=O)c3ccccc3S2(=O)=O)c(C)c1	i	i	i	-18.1	i	1.11	·	·
CCOC(=O)C1=C(N)OC2=C(C(=O)CC(C)(C)C2)C1c1ccc(CC)s1 (stereo unspecified)	7.6*	i	i	-11.8	i	0.19	20.8*	i
CCS(=O)(=O)N1CCN(S(=O)(=O)c2ccc(Cl)s2)CC1	i	i	i	3.1	i	-1.59	·	·
O=C(Nc1ccccc1C(=O)NCCCN1CCOCC1)c1cccc([N+](=O)[O-])c1	6.32*	i	i	-5.7	i	-0.72	49.7*	-58.9*
COc1ccc2c(c1)CCCN2C(N)=Nc1ccc(Cl)cc1	6.35*	i	i	25.7	i	-7.59*	15.7*	i
Cc1ccc(S(=O)(=O)/N=C(\N)Nc2nc(C)c3ccc(C)cc3n2)cc1	i	i	i	11.4	i	-1.05	·	·
CCOC(=O)/C(C#N)=C/c1c(N2CCN(CC)CC2)nc2c(C)cccn2c1=O	i	i	i	20.8	i	0.01	52.2*	-50.4*
CCN1CCN(c2nc(-c3cccs3)nc3ccccc23)CC1	7.08*	i	i	-9.8	i	-1.31	43.0*	-40.3*
CCOC(=O)/C(C#N)=C/c1c(N2CCN(c3ccccc3)CC2)nc2ccccn2c1=O	i	i	i	-3.1	i	2.29	·	·
O=C(CN(C(=O)CNC(=O)c1ccco1)c1ccc(Cl)c(Cl)c1)NC1CCCCC1	6.95*	i	i	15.0	i	0.24	38.6*	i
CC(C)C(=O)Nc1ccc2c(c1)Cc1cc(NC(=O)C(C)C)ccc1-2	i	i	i	-8.7	i	-0.43	·	·
CC1=C(C)C(=O)N(CCC(=O)O)C1=O	i	i	i	0.8	i	0.06	·	·
Cc1ccc(Cn2c(SCCN3CCCCC3)nc3c2c(=O)n(C)c(=O)n3C)cc1	i	i	i	17.1	i	-0.07	49.1*	-44.2*
CC(C)n1cnc2c(Nc3ccc(C(=O)O)cc3)nc(Cl)nc21	i	i	i	·	i	0.41	·	·
Cn1c(C(=O)NCCCN2CCCC2=O)cc2c(=O)n(C)c3ccccc3c21	i	i	i	-9.9	i	-1.88	27.3*	-31.6*
Cc1cc(N2CCN(C)CC2)nc2ccc(NC(=O)c3ccc(Br)o3)cc12	i	i	i	-1.9	i	0.32	43.7*	-29.6*
COC(=O)CNC(=O)c1c(-c2c(Cl)cccc2Cl)noc1C	i	i	i	-6.7	i	1.98	·	·
COc1ccc2nc(SCC(=O)O)nc(C)c2c1	i	i	i	-9.1	i	·	·	·
O=c1cc2c(nn1Cc1ccccc1)-c1ccccc1CC2	i	i	i	-0.8	i	-0.33	·	·
Cc1ccc(-n2nnc(-c3cccnc3Cl)n2)cc1	i	i	i	-6.1	i	1.5	·	·
COc1ccc(-c2cc(-c3ccco3)[nH]c(=O)c2C#N)cc1OC	i	i	i	0.4	i	0.64	·	·
CN1CCN(c2nc3ccccc3nc2C(C#N)C(=O)OC2CCCCC2)CC1 (stereo unspecified)	8.62*	i	i	-7.4	i	-0.77	44.4*	-47.9*
SMILES	CHT allo act	TMEM16A inh	CHT inh	GPR7 antagonist	ANO1 activ	Kir21 inh	CHT act confirm	HEK293 MP dye
COc1ccc(-c2nnc(-c3cccnc3)o2)cc1OC	7.46*	i	i	0.8	i	0.4	30.8*	-32.3*
N=c1c(C(=O)NC2CCCC2)cc2c(=O)n3ccccc3nc2n1CCN1CCOCC1	i	i	i	-5.7	i	1.18	48.5*	-37.5*
COc1ccc2c(=O)cc(-c3cccnc3)oc2c1OC	7.64*	i	i	-10.1	i	0.33	79.4*	-72.3*
COc1ccccc1OCCC(=O)OCC(=O)c1[nH]c(C)c(C(C)=O)c1C	i	i	i	-8.8	i	2.1	·	·
CC[n+]1c(/C=C(/C)SC)sc2ccccc21	6.85*	i	i	6.4	i	-1.29	59.1*	-23.5*
O=Cc1cn(-c2ccccc2)nc1-c1ccccc1	i	i	i	16.6	i	1.67	·	·
COc1ccc(-c2c(C(C)=O)c(C)nc3sc4c(=N)n(N)cnc4c23)cc1	6.72*	i	i	-0.2	i	-0.32	41.0*	-38.3*
CCn1nc(C)c(CN2CCC(n3nccc3NC(=O)c3ccc4c(c3)OCO4)CC2)c1C	i	i	i	-20.0	i	-1.5	·	·
c1ccc(N2CCN(c3nc(-c4cccs4)nc4ccccc34)CC2)cc1	i	i	i	-14.0	i	-0.23	·	·
C(=N\NC1=NCCN1)/c1ccncc1	6.38*	i	i	-9.6	i	0.36	53.7*	-54.5*
O=C(OCC(=O)N1CCCC1=O)C1COc2ccccc2O1 (stereo unspecified)	i	i	i	-5.4	i	1.49	·	·
Cc1cc(=O)c(C(=O)Nc2cccc(N3CCCC3=O)c2)nn1-c1ccccc1Cl	·	·	·	·	i	·	·	·
CNC(=S)NNC(=O)c1noc(C)c1C(=O)N1CCN(C(c2ccccc2)c2ccccc2)CC1	i	i	i	-2.3	i	2.9	·	·
COc1ccc(-c2c3c(=O)n(C)c(=O)n(C)c3cn2C2CCCCC2)cc1	6.85*	i	i	1.2	i	-0.56	23.2*	i
c1ccc(-c2nc(N3CCOCC3)c3ccccc3n2)nc1	10*	i	i	-6.0	i	-1.07	69.4*	-82.9*
Cc1ccn2c(c1)nc(=O)c1cc(S(=O)(=O)N3CCCCC3)ccc12	i	i	i	-9.4	i	0.88	31.8*	-26.8*
COC(=O)c1ccc(OCCN2C3=NCCN3c3ccccc32)cc1	i	i	i	-4.0	i	-0.05	17.1*	-40.5*

From PubChem
